Reference: PubChem BioAssay (Tox21)
Some compounds were tested as several samples or in several runs, with calls that do not always agree. The source made the active and inactive calls. A call without a number means that no potency is given here. Calls come from the whole dose curve; as a rule, active = well fitted activation curve with a large enough effect in the repeat runs; inconclusive = weak or mixed curves; inactive = flat fitted curve, though single readings scatter.

Assay: A CellTox Green Cytotoxicity Assay to monitor cytotoxicity in HEK293 cells - 0 hour (AID 1224869); note: nearly all actives have a fitted effect of over 50% in size
Conditions: CellTox Green fluorescence; series mostly up to 76.8 µM; cytotoxicity: at the top concentration
From the text: National Center for Advancing Translational Sciences [NCATS]
NIH Chemical Genomics Center [NCGC]
U.S. Environmental Protection Agency [EPA]
National Institutes of Environmental Health Sciences [NIEHS]
National Toxicology Program [NTP]
Cell-based models are critical for drug discovery. Determining the natural cytotoxic effects resulting from test compounds is an essential research activity. A CellTox Green Cytotoxicity Assay to monitor cytotoxicity in real time of continues cell culture during 40 hours of the compound treatment was used to screen Tox21 10K library compounds in Hek293 cells. CellTox Green Cytotoxicity Assay is a nonlytic, homogeneous, biofluorescent method to measure cytotoxicity in cell culture after experimental manipulation. The assay system uses a proprietary asymmetric cyanine dye that is excluded from viable cells but preferentially stains the dead cell's DNA. […] Viable cells produce no appreciable increases in fluorescence. Therefore, the fluorescence signal produced by the binding interaction with dead cell DNA is proportional to cytotoxicity.
The mixture of Hek293 cell suspension and reagents were dispensed at 600cells/6 ul/well in 1536-well tissue culture treated black solid bottom plates using a Multidrop dispenser. After the assay plates were incubated at a 37 C/5% CO2 incubator for 5 hours, 23 nL of compounds dissolved in DMSO, positive and negative controls was transferred to the assay plate by a pintool work station. The plates were incubated at 37 C for 40 hours. The fluorescence intensity were measured at 0h, 8h, 16h, 24h, 32h and 40h time points using ViewLux plate reader during compound treatment.
Potency is the fitted concentration of half-maximal effect.

Row | Compound | Potency | cytotoxicity
1 | CC(C)Cc1ccccc1 | inactive | 
2 | CC(C)NCC(O)COc1cccc2ccccc12 (stereo not given) | inactive | 
3 | CC(=O)[C@@]1(O)CC[C@H]2[C@@H]3CCC4=CC(=O)CC[C@]4(C)[C@H]3CC[C@@]21C | inactive | 
4 | O=C(c1cc(O)c(O)c(O)c1)c1ccc(O)c(O)c1O | inactive | 
5 | NS(=O)(=O)c1cc2c(cc1Cl)NC=NS2(=O)=O | inactive | 
6 | CC1COc2ccccc2N1C(=O)C(Cl)Cl (stereo not given) | inactive | 
7 | NCc1cccc(CN)c1 |  | 2.37% (inactive)
8 | O=C(O)c1cc(-c2ccccc2)nc2ccccc12 | inactive | 
9 | CC1=CC[C@H]2C[C@@H]1C2(C)C | inactive | 
10 | CCCCC(CC)COC(=O)CCCCCCCC(=O)OCC(CC)CCCC (stereo not given) | 54.9 µM (active) and inactive | 
11 | O=[N+]([O-])C(CO)(CO)CO | inactive | 
12 | Nc1c(S(=O)(=O)O)cc(Br)c2c1C(=O)c1ccccc1C2=O | inactive | 
13 | OC[C@@H](O)[C@H](O)[C@H](O)[C@@H](O)CO | inactive | 
14 | CCCCOCCO | inactive | 
15 | c1ccc2[nH]cnc2c1 | inactive | 
16 | OC[C@@H](O)[C@@H](O)[C@H](O)[C@@H](O)CO | inactive | 
17 | C[C@@H]1O[C@@H](OC[C@H]2O[C@@H](Oc3c(-c4ccc(O)c(O)c4)oc4cc(O)cc(O)c4c3=O)[C@H](O)[C@@H](O)[C@@H]2O)[C@H](O)[C@H](O)[C@H]1O | inactive | 
18 | O=C1O[C@H](CO)[C@@H](O)[C@H](O)[C@H]1O | inactive | 
19 | COCC(=O)O | inactive | 
20 | CCC(C)C=O (stereo not given) | inactive | 

Row | Compound | Potency | cytotoxicity
21 | CC1(C)O[C@@H]2C[C@H]3[C@@H]4C[C@H](F)C5=CC(=O)CC[C@]5(C)[C@H]4[C@@H](O)C[C@]3(C)[C@]2(C(=O)CO)O1 |  | 4.03% [at 35.3 µM] (inactive)
22 | COC(=O)Nc1nc2ccc(Sc3ccccc3)cc2[nH]1 | inactive | 
23 | CC(=O)Nc1ccc(C(=O)O)cc1 | inactive | 
24 | Cc1cc(Cc2ccc(N)c(C)c2)ccc1N | inactive | 
25 | O=[N+]([O-])c1cccc(Cl)c1 | inactive | 
26 | C[C@@H](O)[C@H]1C(=O)N2C(C(=O)O)=C(S[C@@H]3CN[C@H](C(=O)N(C)C)C3)[C@H](C)[C@H]12 | inactive | 
27 | O=C(Cl)c1c(Cl)c(Cl)c(C(=O)Cl)c(Cl)c1Cl | inactive | 
28 | Cc1cc(O)c2c(c1)C(=O)c1cc(O)cc(O)c1C2=O | inactive | 
29 | Nc1cc(-c2ccncc2)c[nH]c1=O | inactive | 
30 | COC(=O)c1ccccc1O | inactive | 
31 | NC(=O)/N=N/C(N)=O | inactive | 
32 | CCCCCC/C=C/CCCCCCCC(=O)O | inactive | 
33 | CCCCCCCCCCCCN | inactive | 
34 | CC(C)(C)C1CCC(O)CC1 (stereo not given) | inactive | 
35 | Cn1c([N+](=O)[O-])cnc1COC(N)=O |  | -9.05% (inactive)
36 | Nc1nc2ncc(CNc3ccc(C(=O)N[C@@H](CCC(=O)O)C(=O)O)cc3)nc2c(=O)[nH]1 | inactive | 
37 | NCCNCCNCCNCCN | inactive | 
38 | Clc1ccc(Cl)c(Cl)c1Cl | inactive | 
39 | CN(C)c1ccc(C(=N)c2ccc(N(C)C)cc2)cc1 | inactive | 
40 | C=C1CC[C@H](O)CC1=C/C=C1\CCC[C@]2(C)[C@@H]([C@H](C)/C=C/[C@H](C)C(C)C)CC[C@@H]12 | inactive | 
